Records with an inconclusive call do not appear. A call without a number means that no potency is given here. Active and inactive are the calls of the source. The call rests on the fitted dose curve; in most records, active means well fitted inhibition curve with a large enough effect; inconclusive means small, poorly fitted or top-dose-only effect; inactive means flat fitted curve, though single readings scatter.
The compounds below were run against Luciferin 4-monooxygenase (Photinus pyralis) (UniProt P08659) (assay: qHTS Assay for Inhibitors of Firefly Luciferase from the GSK Published Protein Kinase Inhibitor Set). Details: purified firefly luciferase, luminescence inhibition; series mostly up to 57.5 µM.
Text: FLuc (firefly luciferase) is the prototypical bioluminescent reporter gene from Photinus pyralis.[1] The enzyme catalyzes the oxidation luciferin via luciferin-AMP to produce light. FLuc is used in cell-based reporter gene-based assays for screening small molecule chemical libraries. However, small molecule luciferase inhibitors present in most large chemical libraries are often enriched in the output of high throughput screens using this reporter sometimes complicating interpretation and candidate selection.
RLuc is a bioluminescent reporter gene luciferase from Renilla reniformis, also known as the sea pansy. RLuc uses the luciferin substrate coelenterazine. RLuc is often used in combination with the nonhomologous luciferase FLuc (firefly luciferease) as a trasfection or pathway normalization control. Recently, non-homologous reporters have been described for high throughput screening 'coincidence' reporter gene strategies.
1. Fan F, Wood KV (2007) Bioluminescent assays for high-throughput screening. Assay Drug Dev Technol 5: 127-136.
2. Thorne N, Inglese J, Auld DS (2010) Illuminating insights into firefly luciferase and other bioluminescent reporters used in chemical biology. Chem Biol 17: 646-657.
3. […] Chem Biol 19: 1060-1072.
4. Michelini E, Cevenini L, Mezzanotte L, Coppa A, Roda A (2010) Cell-based assays: fuelling drug discovery. Anal Bioanal Chem 398: 227-238.
5. Cheng KC, Inglese J (2012) A coincidence reporter-gene system for high-throughput screening. Nat Methods 9: 937.
Biochemical firefly luciferase enzyme assay
NCGC Assay Protocol Summary:
Reagents: 50mM Tris acetate, pH 7.5; 10mM Mg acetate; 10uM D-luciferin (Sigma #L9504); 10uM ATP; 0.01% Tween-20; 0.05% BSA; 10nM P. pyralis luciferase (Sigma #L9506)
Control compounds used were two known firefly luciferase inhibitors (compounds (2) and (5) in Auld et al., 2010), and DMSO.
Three microliters containing firefly luciferase substrates in buffer (final concentrations: 50mM Tris acetate, pH 7.5, 10mM Mg acetate, 0.01% Tween-20, 0.05% BSA, 10uM D-luciferin, and 10uM ATP) are dispensed into each well of a Greiner white, solid-bottom 1536-well format plate using a flying reagent dispenser (FRD). These assay plates were then treated with 23nL of compound or DMSO using a Kalypsys pin tool, which allows for delivery of a 7-point interplate titration of each compound to the assay plates (quantitative HTS), with final compound concentrations ranging from approximately 60uM to 300pM. One microliter of firefly luciferase in 50mM Tris-acetate buffer was then delivered by FRD to each well for a final enzyme concentration of 10nM. Luciferase activity was then measured using an Envision plate reader (PerkinElmer), with an average incubation time of 5 min.
Potency means the concentration at half of the fitted maximal effect.

Sequence of Luciferin 4-monooxygenase (Photinus pyralis) (P08659 whole entry, looked up): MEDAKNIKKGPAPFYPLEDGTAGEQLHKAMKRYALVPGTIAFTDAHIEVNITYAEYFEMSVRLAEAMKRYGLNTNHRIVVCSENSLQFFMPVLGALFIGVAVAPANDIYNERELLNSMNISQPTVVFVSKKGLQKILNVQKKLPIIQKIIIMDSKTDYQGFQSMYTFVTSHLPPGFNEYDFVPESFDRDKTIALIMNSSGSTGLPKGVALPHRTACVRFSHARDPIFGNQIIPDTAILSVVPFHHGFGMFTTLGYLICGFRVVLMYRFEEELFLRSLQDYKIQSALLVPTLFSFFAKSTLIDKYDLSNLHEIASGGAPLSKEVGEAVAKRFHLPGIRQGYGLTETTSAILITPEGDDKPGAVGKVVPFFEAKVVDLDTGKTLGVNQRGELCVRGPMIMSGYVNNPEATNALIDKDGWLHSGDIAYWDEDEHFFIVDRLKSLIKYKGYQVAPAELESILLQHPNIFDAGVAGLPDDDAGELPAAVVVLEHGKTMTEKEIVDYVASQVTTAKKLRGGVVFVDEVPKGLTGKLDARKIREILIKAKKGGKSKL

SMILES	Potency
Cc1cc(O)cc(C)c1C=Cc1cncc(C(=O)OC(C)(C)C)c1	inactive
NS(=O)(=O)c1ccc(N=Nc2c(O)[nH]c3ccc(C(=O)NCc4ccncc4)cc23)cc1	inactive
CNC(=O)c1cncc(C=Cc2ccccc2C)c1	inactive
CN1CCN(Cc2ccc(-c3cc4ncnc(Nc5ccc(OCc6cccc(F)c6)c(Cl)c5)c4s3)o2)CC1	inactive
COc1cccc(Nc2nccc(-c3cnn4ncccc34)n2)c1	inactive
Nc1ncnc2occ(-c3ccc(NC(=O)Nc4cc(C(F)(F)F)ccc4F)cc3)c12	inactive
Fc1ccc(-c2ncn(CCCN3CCOCC3)c2-c2ccncc2)cc1	inactive
COc1cc(Nc2ncc(-c3ccccc3)o2)cc(OC)c1OC	inactive
CN(C)CCOc1ccc(-c2cc(-c3ccc4c(c3)CCC4=NO)c(-c3ccncc3)o2)cc1	inactive
Oc1cccc(-c2nc(-c3ccccc3)[nH]c2-c2ccncc2)c1	inactive
CN1CCC(C(=O)Nc2n[nH]c3nnc(-c4ccccc4)cc23)CC1	inactive
COc1cc(C=NNc2ncnc3c2cnn3-c2ccccc2)ccc1O	inactive
COC(=O)c1ccc2c(c1)/C(=C/c1cc(Br)c(O)c(Br)c1)C(=O)N2	20.6 µM (active)
CCn1c(-c2nonc2N)nc2c(C#CC(C)(C)O)ncc(OCC3CCCN3)c21 (stereo not given)	inactive
COc1cccc(COc2cc(-n3cnc4ccccc43)sc2C(N)=O)c1	inactive
CS(=O)(=O)CCNCc1cc(-c2cc3c(Nc4ccc(OCc5cccc(F)c5)c(Cl)c4)ncnc3s2)cs1	inactive
COc1cc(C)c(NC(=O)CN(C)C)cc1Nc1nc(Nc2cccc(F)c2C(N)=O)c2cc[nH]c2n1	inactive
CC(C)c1ccc2c(N=Nc3ccc(S(N)(=O)=O)cc3)c(O)[nH]c2c1	inactive
CC1=C(C(=O)Nc2ccc3n[nH]c(C)c3c2)C(c2ccc(C(F)(F)F)cc2)CC(=O)N1 (stereo not given)	inactive
O=C(OC1CNC(C#Cc2cc3ncnc(Nc4ccc(Cc5ccccc5)cc4)c3s2)C1)N1CCOCC1 (stereo not given)	inactive

SMILES	Potency
N#Cc1c(NC(=O)CN2CCOCC2)sc2c1CCCC2	inactive
CS(=O)(=O)CCNCc1nc(-c2ccc3ncnc(Nc4ccc(F)c(Cl)c4)c3c2)cs1	inactive
NS(=O)(=O)c1ccc(N=Nc2c(O)[nH]c3ccc(C(=O)NCCCn4ccnc4)cc23)cc1	inactive
c1ccc(-c2[nH]ncc2-c2ccnc(-c3ccc(OCCn4ccnc4)cc3)c2)nc1	inactive
COc1cc2ncn(-c3cc(OC(C)c4ccccc4Cl)c(C(N)=O)s3)c2cc1OC (stereo not given)	inactive
Cc1ccc2c(-c3ccnc(Nc4ccccc4)n3)c(-c3ccc(F)cc3)nn2n1	inactive
CCn1c(-c2nonc2N)nc2c(C#CC(C)(C)O)nc(OC(CN)c3ccccc3)cc21 (stereo not given)	inactive
CC(C)COC(=O)c1ccc2[nH]c(O)c(C=Nc3ccc(S(N)(=O)=O)cc3)c2c1	inactive
COc1cccc(-c2c[nH]c3c(NN=Cc4ccncc4)ncnc23)c1	5.8 µM (active)
Nc1nccc(-c2c(-c3ccc(F)cc3)ncn2C2CCC(O)CC2)n1 (stereo not given)	inactive
CC(=O)NCc1cccc(C#Cc2cncnc2Nc2ccc(OCc3cccc(F)c3)c(Cl)c2)c1	inactive
Cc1ccc(C(=O)NC2CCCCC2)cc1-c1ccc(C(=O)NCC2CC2)cc1	inactive
Clc1ccc(-c2nn3ncccc3c2-c2ccnc(Nc3ccccc3)n2)cc1	inactive
COC(=O)c1sc(-n2cnc3cc(OC)c(OC)cc32)cc1OCc1ccccc1C(F)(F)F	inactive
COc1ccc(COc2ccc(Cc3cnc(N)nc3N)cc2OC)cc1	inactive
CNC(=O)c1cncc(C=Cc2ccccc2Cl)c1	9.19 µM (active)
CNC(=O)c1ncccc1Nc1nc(Nc2cc3c(cc2OC)CCCN3C(=O)CN(C)C)nc2[nH]ccc12	inactive
CS(=O)(=O)CCNCc1nc(-c2ccc3ncnc(Nc4ccc(OCc5cccc(C(F)(F)F)c5)cc4)c3c2)cs1	inactive
COc1ccc2ncn(-c3cc(OC(C)c4ccccc4C(F)(F)F)c(C(N)=O)s3)c2c1 (stereo not given)	inactive
Cn1cc(C=C2C(=O)Nc3cccnc32)c2ccccc21	14.6 µM (active)
